# Source: article PMC5540273 (PLoS ONE, 2017)
# Test system: CSNK2A2
# Settings: concentration: 1 μM, replicates: in singlicate; n = 1
# 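Note: KINOMEscan kinase panel screen.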
row,Compound,%Inh
1,CCc1nc(-c2cccc(C)c2)c(-c2ccnc(NCc3ccccc3)c2)s1,0%
2,COc1cc2c(cc1OCCN1CCN(C)CC1)ncc1c3ccc(C#N)cc3[nH]c21,95.2%
3,NCC(NC(=O)c1cc(-c2cn[nH]c2)c(-c2ccnc3[nH]ccc23)s1)c1ccccc1.O=C(O)C(F)(F)F.O=C(O)C(F)(F)F (stereo not shown) [GSK1325775],33%
4,O=c1cc(N2CCOCC2)nc2n(Cc3cccc4ccccc34)ccn12 [GSK2333389],0%
5,O=C(Nc1n[nH]c2cc(-c3cccc(F)c3)ccc12)C1CC1 [SB-735464],24%
6,C[C@@H](Oc1cc(-n2cnc3ccc(NC(=O)NC(C)(C)C)cc32)sc1C(N)=O)c1ccccc1Cl [GSK346294],0%
7,Cn1ccc2ncnc(Oc3ccc(NC(=O)Nc4ccncc4)c(Cl)c3)c21,0%
8,Nc1nc(-c2ccc3c(N)n[nH]c3c2)cc(N2CCCC2)n1 [GSK2227430],4%
9,O=C(NOCC1CC1)c1ccc(F)c(F)c1Nc1ccc(I)cc1Cl,18%
10,Cn1cc(-c2ccc3c(c2)CCN3C(=O)Cc2ccccc2Cl)c2c(N)ncnc21 [GSK2608885],8%
11,COc1ccc(S(=O)(=O)NC2CCN(c3cc(C)nc(Nc4cccc(C#N)c4)n3)CC2)cc1.O=C(O)C(F)(F)F [GSK1653539],4%
12,Cc1ccc(C(=O)NCC(N)=O)cc1-n1c(C)cc(OCc2ccc(F)cc2F)c(Br)c1=O,0%
13,N#Cc1ccc(-c2cc(-c3c[nH]nc3-c3ccccn3)ccn2)cc1 [GW693028],5%
14,Fc1ccc(-c2ncn(CCCN3CCOCC3)c2-c2cccnc2)cc1 [SB-211743],0%
15,COc1cc2ncn(-c3cc(OCc4sccc4Cl)c(C(N)=O)s3)c2cc1OC [GSK448459],34%
16,O=C(NCCNc1ccnc(Nc2ccc(F)cc2)n1)c1cc2ccccc2s1 [GSK1379874],19%

row,Compound,%Inh
1,CCc1ccnc(/C=C/c2n[nH]c3cc(Sc4ccccc4C(=O)NC)ccc23)c1,0%
2,Cc1nnc(-c2ccc3ncc(-c4ccc(S(C)=O)cc4)n3c2)o1 (stereo not shown),18%
3,CCn1cnc2c(N)ncnc21 [GW345098],19%
4,Nc1nccc(-c2c(-c3ccc(F)cc3)ncn2C2CCN(CC(F)(F)F)CC2)n1 [SB-236560],0%
5,O=C(NCCNc1ccnc(Nc2ccc(F)cc2)n1)Nc1ccccc1F [GSK1379880],3%
6,O=c1cc(N2CCOCC2)nc2n(Cc3cccc(C(F)(F)F)c3)ccn12 [GSK2297543],9%
7,COc1ccc(Nc2nccc(N3CCC(NC(=O)Nc4cc(C)ccc4C)C3)n2)cc1 (stereo not shown) [GSK1379741],0%
8,O=C1NC(=O)C(N2CCc3ccccc32)=C1c1cccc(Cl)c1 [SB-408010],13%
9,Cc1c(Cn2c(C)nn3c(=O)cc(N4CCOC(C)C4)nc23)cccc1C(F)(F)F (stereo not shown) [GSK2344444],9%
10,Fc1ccc(-c2ncn(CCCN3CCOCC3)c2-c2ccccn2)cc1 [SB-211742],0%
11,Cc1c2ccc(N(C)c3ccnc(Nc4cccc(S(N)(=O)=O)c4)n3)cc2nn1Cc1ccccc1.Cl.Cl [GW787226],1%
12,CC(C)(C)n1cnc2c(N)ncnc21 [SKF-97359],0%
13,COCCNC(=O)c1ccc(-c2cc(C(=O)NC3CC3)cc(F)c2C)cc1 [GW868318],9%
14,Cc1cccc(-c2nc(Nc3ccc4ncsc4c3)c3ccccc3n2)n1 [GW867588],18%
15,CN(C(=O)c1ccc(-c2cc(-c3c[nH]nc3-c3ccccn3)ccn2)cc1)C1CCOCC1 [GW810083],0%
16,Cc1ccc(NC(=O)c2ccnc(N3CCN(C)CC3)c2)cc1-c1ccc(C(=O)NCC2CC2)cc1 [GW775604],7%

# Test system: T1, CTK
# T1 construct: gene MATK
# Settings: concentration: 1 μM, replicates: in singlicate; n = 1
row,Compound,%Inh
1,O=c1cc(N2CCOCC2)nc2n(Cc3cccc(Cl)c3Cl)c(C3CC3)nn12 [GSK2358994],0%
2,CCc1nc(-c2cccc(C)c2)c(-c2ccnc(NCc3ccccc3)c2)s1,17%
3,COc1cc2c(cc1OCCN1CCN(C)CC1)ncc1c3ccc(C#N)cc3[nH]c21,23%
4,NCC(NC(=O)c1cc(-c2cn[nH]c2)c(-c2ccnc3[nH]ccc23)s1)c1ccccc1.O=C(O)C(F)(F)F.O=C(O)C(F)(F)F (stereo not shown) [GSK1325775],0%
5,O=c1cc(N2CCOCC2)nc2n(Cc3cccc4ccccc34)ccn12 [GSK2333389],1%
6,O=C(Nc1n[nH]c2cc(-c3cccc(F)c3)ccc12)C1CC1 [SB-735464],49%
7,C[C@@H](Oc1cc(-n2cnc3ccc(NC(=O)NC(C)(C)C)cc32)sc1C(N)=O)c1ccccc1Cl [GSK346294],0%
8,Cn1ccc2ncnc(Oc3ccc(NC(=O)Nc4ccncc4)c(Cl)c3)c21,0%
9,Nc1nc(-c2ccc3c(N)n[nH]c3c2)cc(N2CCCC2)n1 [GSK2227430],0%
10,O=C(NOCC1CC1)c1ccc(F)c(F)c1Nc1ccc(I)cc1Cl,0%
11,Cn1cc(-c2ccc3c(c2)CCN3C(=O)Cc2ccccc2Cl)c2c(N)ncnc21 [GSK2608885],18%
12,NCCNS(=O)(=O)c1ccc(-c2ccnc3[nH]ccc23)cc1 [GSK977617],0%
13,COc1ccc(S(=O)(=O)NC2CCN(c3cc(C)nc(Nc4cccc(C#N)c4)n3)CC2)cc1.O=C(O)C(F)(F)F [GSK1653539],0%
14,Cc1ccc(C(=O)NCC(N)=O)cc1-n1c(C)cc(OCc2ccc(F)cc2F)c(Br)c1=O,0%
15,N#Cc1ccc(-c2cc(-c3c[nH]nc3-c3ccccn3)ccn2)cc1 [GW693028],0%
16,CC(C)(CN)c1nc(-c2ccc(Cl)c(O)c2)c(-c2ccncc2)[nH]1.O=C(O)C(F)(F)F [SB-477794],0%
17,Fc1ccc(-c2ncn(CCCN3CCOCC3)c2-c2cccnc2)cc1 [SB-211743],32%
18,COc1cc2ncn(-c3cc(OCc4sccc4Cl)c(C(N)=O)s3)c2cc1OC [GSK448459],0%

row,Compound,%Inh
1,O=C(NCCNc1ccnc(Nc2ccc(F)cc2)n1)c1cc2ccccc2s1 [GSK1379874],52%
2,CCc1ccnc(/C=C/c2n[nH]c3cc(Sc4ccccc4C(=O)NC)ccc23)c1,0%
3,Cc1nnc(-c2ccc3ncc(-c4ccc(S(C)=O)cc4)n3c2)o1 (stereo not shown),27%
4,CCn1cnc2c(N)ncnc21 [GW345098],51%
5,Nc1nccc(-c2c(-c3ccc(F)cc3)ncn2C2CCN(CC(F)(F)F)CC2)n1 [SB-236560],7%
6,O=C(NCCNc1ccnc(Nc2ccc(F)cc2)n1)Nc1ccccc1F [GSK1379880],0%
7,O=c1cc(N2CCOCC2)nc2n(Cc3cccc(C(F)(F)F)c3)ccn12 [GSK2297543],0%
8,COc1ccc(Nc2nccc(N3CCC(NC(=O)Nc4cc(C)ccc4C)C3)n2)cc1 (stereo not shown) [GSK1379741],0%
9,O=C1NC(=O)C(N2CCc3ccccc32)=C1c1cccc(Cl)c1 [SB-408010],53%
10,Cc1c(Cn2c(C)nn3c(=O)cc(N4CCOC(C)C4)nc23)cccc1C(F)(F)F (stereo not shown) [GSK2344444],2%
11,Fc1ccc(-c2ncn(CCCN3CCOCC3)c2-c2ccccn2)cc1 [SB-211742],0%
12,Cc1c2ccc(N(C)c3ccnc(Nc4cccc(S(N)(=O)=O)c4)n3)cc2nn1Cc1ccccc1.Cl.Cl [GW787226],26%
13,CC(C)(C)n1cnc2c(N)ncnc21 [SKF-97359],21%
14,COCCNC(=O)c1ccc(-c2cc(C(=O)NC3CC3)cc(F)c2C)cc1 [GW868318],11%
15,Cc1cccc(-c2nc(Nc3ccc4ncsc4c3)c3ccccc3n2)n1 [GW867588],0%
16,CN(C(=O)c1ccc(-c2cc(-c3c[nH]nc3-c3ccccn3)ccn2)cc1)C1CCOCC1 [GW810083],5%
17,Cc1ccc(NC(=O)c2ccnc(N3CCN(C)CC3)c2)cc1-c1ccc(C(=O)NCC2CC2)cc1 [GW775604],0%
